{"source": "PubChem BioAssay AID493170", "about": "(National Center for Advancing Translational Sciences (NCATS), 2011)", "note": "Records with an inconclusive call do not appear. A call without a number means that no potency is given here. Activity calls are given as the source filed them. Calls come from the whole dose curve; as a rule, active = well fitted inhibition curve with a large enough effect; inconclusive = small, poorly fitted or top-dose-only effect, or effect the other way; inactive = flat fitted curve, though single readings scatter."}
{"molecular_target": "Ubiquitin carboxyl-terminal hydrolase 2 (Homo sapiens) (UniProt O75604)", "sequence (O75604 whole entry, looked up)": "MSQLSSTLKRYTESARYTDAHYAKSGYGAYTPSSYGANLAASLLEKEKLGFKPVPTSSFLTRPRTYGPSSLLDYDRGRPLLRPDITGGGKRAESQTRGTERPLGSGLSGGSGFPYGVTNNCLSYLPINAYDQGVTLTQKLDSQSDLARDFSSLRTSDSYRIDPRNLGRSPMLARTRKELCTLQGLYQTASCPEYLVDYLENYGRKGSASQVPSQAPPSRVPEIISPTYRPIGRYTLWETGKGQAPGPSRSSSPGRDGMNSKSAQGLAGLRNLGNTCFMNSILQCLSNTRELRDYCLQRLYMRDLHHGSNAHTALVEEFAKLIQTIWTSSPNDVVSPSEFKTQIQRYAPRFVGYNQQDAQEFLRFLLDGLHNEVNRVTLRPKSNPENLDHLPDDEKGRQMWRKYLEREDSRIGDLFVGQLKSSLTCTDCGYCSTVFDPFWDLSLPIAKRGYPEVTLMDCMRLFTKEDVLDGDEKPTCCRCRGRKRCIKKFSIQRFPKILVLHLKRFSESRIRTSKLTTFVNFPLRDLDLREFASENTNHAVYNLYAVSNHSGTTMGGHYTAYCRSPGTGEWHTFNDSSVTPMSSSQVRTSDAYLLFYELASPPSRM", "assay": "Ub-rhodamine 110 based assay for inhibitors Ubiquitin-specific Protease USP2a; note: nearly all actives have a fitted effect of over 50% in size; note: potency is the fitted concentration of half-maximal effect", "details": "USP2a Ub-rhodamine110 cleavage, fluorescence; series mostly up to 38.3 µM", "procedure,_shortened": "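Kinetic fluorescence (485/531 nm) read each minute over 7 min after adding Ub-Rhod110 (150 nM final) to USP2a (5 nM final). The enzyme had 30 min RT exposure to compounds beforehand in Tris pH 8.0 buffer with CaCl2, CHAPS and beta-ME.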"}
{"compound": "O=C(C1CCCN(S(=O)(=O)c2cccc3cccnc23)C1)N1CCN(c2ccccc2F)CC1", "note": "(centres undefined)", "Potency": "inactive"}
{"compound": "COc1ccc(-n2c(=S)[nH]c3cc(C(=O)NCc4ccc(F)cc4)ccc3c2=O)c(OC)c1", "Potency": "inactive"}
{"compound": "Cc1ccccc1OCCn1nc(C(=O)O)c2ccccc2c1=O", "Potency": "inactive"}
{"compound": "Cc1cc(-c2csc(NCc3ccccc3)n2)c(C)n1C", "Potency": "8.91 µM (active)"}
{"compound": "O=C(CNC(=O)c1ccco1)Nc1ccc(S(=O)(=O)N2CCCC2)cc1", "Potency": "inactive"}
{"compound": "Cc1ccc2c(c1)c1c3n2CCN(C(=O)Cn2c(-c4ccccc4)noc2=O)C3CCC1", "note": "(centres undefined)", "Potency": "inactive"}
{"compound": "COc1cccc(NC(=O)Cc2ccccc2)c1", "Potency": "inactive"}
{"compound": "COC(=O)c1[nH]c2ccc(C)cc2c1NC(=O)CN1CCCc2ccccc21", "Potency": "inactive"}
{"compound": "CCOc1ccc2[nH]c(=O)c(CN(Cc3cccs3)Cc3nnnn3C(C)(C)CC)cc2c1", "Potency": "inactive"}
{"compound": "Nn1c(Nc2ccccc2)nc2ccccc2c1=O", "Potency": "inactive"}
{"compound": "O=C(/C=C1\\NC2(CCCC2)Cc2ccccc21)C(=O)N/N=C/c1ccc(O)c(O)c1", "Potency": "7.94 µM (active)"}
{"compound": "O=C(O[C@@H]1OC2COC(=O)c3cc(O)c(O)c(O)c3-c3c(cc(O)c(O)c3O)C(=O)O[C@@H]([C@H]1O)[C@@H]2O)c1cc(O)c(O)c(O)c1", "Potency": "3.16 µM (active)"}
{"compound": "Cc1csc(NC(=O)CCn2c(=O)sc3ccccc32)n1", "Potency": "inactive"}
{"compound": "O=[N+]([O-])/C(C(Cl)=C(Cl)Cl)=C(\\Sc1ccccc1)N1CCCCC1", "Potency": "inactive"}
{"compound": "Cc1cc(SCC(=O)Nc2ccccc2)nc(C)n1", "Potency": "inactive"}
{"compound": "COc1ccc(NC(=O)c2cc(-c3ccco3)nc3ccccc23)cc1S(=O)(=O)N1CCOCC1", "Potency": "4.47 µM (active)"}
{"compound": "NS(=O)(=O)c1ccc(NC(=O)/C=C/c2cn(-c3ccccc3)nc2-c2cccc(Cl)c2)cc1", "Potency": "8.91 µM (active)"}
{"compound": "O=[N+]([O-])c1ccc2nc(C(O)C(O)c3nc4ccc([N+](=O)[O-])cc4[nH]3)[nH]c2c1", "note": "(centres undefined)", "Potency": "11.2 µM (active)"}
{"compound": "CC(C)c1ccc(C2=C(O)c3ccccc3C(=O)C2=O)cc1", "Potency": "inactive"}
{"compound": "COCCn1c(CN(Cc2ccccc2)Cc2ccccc2)nc2c1c(=O)n(C)c(=O)n2C", "Potency": "inactive"}
{"compound": "CCCNC(=O)NCc1ccc(N2CCCC2=O)cc1", "Potency": "inactive"}
{"compound": "C/C(=N/NC(=O)c1cc2ccccc2cc1O)C1C(=O)c2ccccc2C1=O", "Potency": "1.78 µM (active)"}
{"compound": "CCN(CC)S(=O)(=O)c1ccc(-c2nnc(SCC(=O)Nc3ccc4c(c3)OCO4)o2)cc1", "Potency": "10 µM (active)"}
{"compound": "COc1ccc(S(=O)(=O)N(C)CC(=O)Nc2cccc(C(C)=O)c2)cc1Cl", "Potency": "inactive"}
{"compound": "Cc1cc(C)c2c(N=CN(C)C)c(C(=O)N3CCN(c4ncccn4)CC3)sc2n1", "Potency": "inactive"}
{"compound": "N=C1/C(=C\\c2ccc(-c3cccc(Cl)c3)o2)C(=O)N=C2SC=C(c3ccccc3)N12", "Potency": "11.2 µM (active)"}
{"compound": "CC(=O)Nc1cc[n+](CC(=O)c2ccc(Cl)cc2)cc1", "Potency": "inactive"}
{"compound": "COc1ccc(N(C(=O)C(C)C)S(=O)(=O)c2ccc(Cl)cc2)cc1", "Potency": "inactive"}
{"compound": "Cc1ccccc1OCc1nc2ccccc2c(=O)n1N", "Potency": "inactive"}
{"compound": "Cc1c2c(=O)n(-c3nc4ccccc4s3)nc-2cc(O)n1Cc1ccccc1", "Potency": "6.31 µM (active)"}
{"compound": "CC(C)(C)CC(C)(C)NCC(=O)Nc1c2c(nc3ccccc13)CCC2", "Potency": "inactive"}
{"compound": "CCc1ccc([C@@H]2CC=C(C(=O)O)[C@H](c3ccc(C(C)(C)C)cc3)N2S(=O)(=O)c2ccc(C)cc2)cc1", "Potency": "10 µM (active)"}
{"compound": "CCCSCCCNC(=O)CC1Oc2ccccc2NC1=O", "note": "(centres undefined)", "Potency": "inactive"}
{"compound": "CCOc1ccccc1C(=O)Nc1nnc(C(C)C)s1", "Potency": "inactive"}
{"compound": "CCc1c(O)nc(SCC(=O)Nc2ccccc2OC)[nH]c1=O", "Potency": "inactive"}
{"compound": "Cc1noc(NS(=O)(=O)c2ccc(N/C=C\\C(=O)c3cccc4ccccc34)cc2)c1C", "Potency": "10 µM (active)"}
{"compound": "Cc1cccc2c1N(CCCOc1ccc(C(C)(C)C)cc1)C(=O)C2=O", "Potency": "inactive"}
{"compound": "CC(C)(C)[C@H]1COC(=O)[C@@H](Cc2ccc(F)cc2)C/C=C\\C[C@@H](CC(=O)N[C@H](CO)Cc2ccccc2)C(=O)N1", "Potency": "inactive"}
{"compound": "CC(C)C(C(=O)O)N1C(=O)/C(=C/C=C/c2ccco2)SC1=S", "note": "(centres undefined)", "Potency": "5.01 µM (active)"}
